# Results reported in PubChem BioAssay (NCATS).
# Results filed as inconclusive are left out. The source made the active and inactive calls. Calls come from the whole dose curve; as a rule, active = well fitted cell-killing curve with a large enough effect; inconclusive = small, poorly fitted or top-dose-only effect; inactive = flat fitted curve, though single readings scatter. Bridge positions count the residues as written; N and C are the ends. Square brackets hold non-standard residues; d marks the D form. Side chains are listed from the residue outwards. Peptide text beside a SMILES is read from it. * marks the point of attachment. Phg(4-OMe) = COc1ccc([C@H](N)C(=O)O)cc1; d(aIle) = CC[C@H](C)[C@@H](N)C(=O)O; d(aThr) = C[C@@H](O)[C@@H](N)C(=O)O; NMeF = CN[C@@H](Cc1ccccc1)C(=O)O; Isobutyryl = CC(C)C(=O)*
# Experiment: KB-3-1 Cancer Cell Toxicity qHTS against the NCATS CANVASS Library (AID 1347366); note: nearly all actives have a fitted effect of over 75% in size
# Details: KB-3-1 viability, CellTiter-Glo luminescence, 72 h; series mostly up to 46.1 µM; activity change, negative = cytotoxicity: at the top concentration; outcome: at the top concentration
# Text: Natural products and their derivatives continue to be wellsprings of nascent therapeutic potential. However, many laboratories have limited resources for biological evaluation, leaving their previously isolated or synthesized compounds largely or completely untested. To address this issue, the Canvass library of natural products was assembled (https://tripod.nih.gov/canvass), in collaboration with academic and industry researchers, for quantitative high-throughput screening (qHTS) across a diverse set of cell-based and biochemical assays. The pure (>85% purity by liquid chromatography/mass spectrometry [LC/MS]) Canvass library of 346 natural products were submitted by 45 academic laboratories and companies around the world. We collected pure natural products to circumvent deconvolution and structure elucidation due to time and resource limitations. The library was formatted into 1536-well plates and evaluated in 50 qHTS (in an 11-pnt concentration series) bioassays with broad scope of disease-relevant mechanisms. The resulting data set from 50 different assays was then systematically analyzed to identify overall trends and specific natural products with interesting biological activities. Reported herein are the results of each individual qHTS and their corresponding assay protocol. […] National Center for Advancing Translational Sciences (NCATS), Rockville, MD National Institute of Health (NIH), Bethesda, Maryland
# Cancer Cell Toxicity qHTS protocol 1. In a 1536 well, tissue culture treated white solid bottom plates (Corning 7494), 5 uL of KB-3-1 cell solution (final concentration of 500 cells / well) was dispensed using the Multidrop Combi dispenser (Thermo Fisher Scientific) into columns 3-48, rows 1-32. DMEM + 10% FBS + 100 U/mL penicillin / 100ug/mL streptomycin media solution was dispensed into column 1-2, row 1-32 also using the Multidrop Combi dispenser. 2. Control and Compounds were pin transferred (~23nL volume) to the assay plates via Wako Pin-tool (Wako Automation, Richmond VA) equipped with a 1536 pin head. The compounds were transferred to columns 5-48 resulting in a final concentration ranging from 0.17 nM to 103 uM. Dose response titration of Bortezomib was pin transferred into column 3, rows 1-32 (2mM; 1:2 dilution; 16 points; n = 2) resulting to a final concentration range of 0.3nM - 9.2uM. 3. The assay plates were further incubated in the at 37C, 5% CO2, 95% Rh for 72 hr. 4. After incubation, 2.5uL of CellTiter-Glo reagent (Promega) was added to the assay plates (column 1-48, rows 1-32) using the Multidrop Combi dispenser. 5. The assay plates were incubated at room temperature for 10 minutes. 6. Luminescence signal was acquired via the ViewLux plate reader (PerkinElmer) using a clear emission filter, 1 sec exposure, and 1x binning settings.
# % is set by controls: 0 for no effect and ±100 for the full control effect; potency is the fitted concentration of half-maximal effect.
SMILES,Potency,"activity change, negative = cytotoxicity",outcome
CC(=O)Oc1cc2c(c(OC(C)=O)c1C1CCc3cc(Cl)c(Cl)n31)C(=O)n1c-2cc(Cl)c1Cl (stereo not given),23.5 µM (active),–,–
C[C@@]12CCC[C@@](C)(C(=O)O)[C@H]1C[C@@H](O)[C@@]13C[C@@H](CC[C@@H]21)[C@](C)(O)C3,–,7.17% (inactive),–
C[n+]1cc2cc(C(N)=O)[nH]c3c(=N)c(Cl)c(N)c1c23,–,–,inactive
CC[C@@H](c1cc(OC)c(OC)cc1OC)[C@H](C)[C@@H](/C(C)=C/c1cc(OC)c(OC)cc1OC)c1cc(OC)c(OC)cc1OC,–,5.13% (inactive),–
CN1C(=O)C(=O)N2C(=C[C@]3(c4c[nH]c5ccccc45)c4ccccc4N[C@H]23)C1=O,–,–,inactive
CC(C)=CCC[C@]12c3cc4c(cc3CC[C@@]1(C)[C@H](C)CC[C@@H]2O)[nH]c1ccccc14,–,-2.14% (inactive),–
C=C[C@@]1(C)CC[C@@H]([C@H](C)C(C)=O)O1,–,-0.505% (inactive),–
COC(=O)C1=C[C@]23C[C@@H](C)CC[C@@H]2[C@@]2(C)CC[C@@H](C(C)C)[C@@](O)(O3)[C@@H]12,–,-10.4% (inactive),–
C[C@H](c1cnc(N)[nH]1)c1ccc(O)c2[nH]cc(-c3cnc(-c4c[nH]c5ccccc45)c(=O)[nH]3)c12,–,–,inactive
Cc1cc(O)cc2c1C(=O)c1c(O)cc(O)cc1C2=O,–,–,inactive
C/C1=C/[C@@H](C)[C@H](O)[C@@H](O)/C=C/CC/C=C/C(=O)O[C@@H]1[C@H](C)C(=O)CCCC1CC(=O)NC(=O)C1,–,–,inactive
CC(C)=CCCC(C)(O)[C@H]1CC=C(C)C(O)C1 (stereo not given in full),–,1.41% (inactive),–
C=C1CC[C@@H](O[C@H]2C[C@@](O)([C@H](C)NC(=O)c3[nH]c(C)c(Cl)c3Cl)[C@H](O)[C@@H](C)O2)[C@@H]2C=C[C@H](C)C(/C(O)=C3/C(=O)[C@H](C(C)C)N([C@@H]4O[C@H](C)[C@H](OC(N)=O)[C@H](OC(C)=O)[C@@H]4OC)C3=O)[C@@H]12 (stereo not given in full),–,8.04% (inactive),–
CO[C@H]1[C@@H](OC(=O)/C(C)=C\[C@@H]2O[C@@H]2[C@H]2O[C@H]2C)[C@H](O)[C@H](OCC23C[C@@H]4[C@H](C)CC[C@H]4C4(C=O)CC2C=C(C(C)C)C34C(=O)O)O[C@@H]1C (stereo not given in full),–,5.55% (inactive),–
CCC(=O)N[C@@H](C[C@H](C)C(Cl)(Cl)Cl)C(=O)N1C(=O)C=C(OC)[C@@H]1C[C@H](C)CCl,–,4.27% (inactive),–
C=CC(CCCCC)C1C(=O)NC(=O)C1C(=O)C1C2C(C)CC(C(=O)O)CC2CC1(O)C(=O)/C=C/C (stereo not given),–,–,inactive
Cc1cc(C)c(O)c(C(=O)CC2CC(=O)NC(=O)C2)c1,13.2 µM (active),–,–
COc1cc(/C=C/C(=O)OC[C@@H](Cc2ccc(O)c(OC)c2)[C@@H](COC(=O)/C=C/c2ccc(O)c(OC)c2)Cc2ccc(O)c(OC)c2)ccc1O,20.9 µM (active),–,–
C/C=C(/C)c1cc(O)c(C)c2c1Oc1cc(O)cc(C)c1C(=O)O2,–,-7.69% (inactive),–
O=C1c2c(O)cc(O)cc2OC(c2ccc(O)cc2)C1O (stereo not given),–,–,inactive

SMILES,Potency,"activity change, negative = cytotoxicity",outcome
Oc1ccc(C2Oc3cc(O)c4c(c3[C@@H]2c2cc(O)cc(O)c2)[C@H]2C(c3ccc(O)cc3)c3c(O)cc5c(c3[C@H]2C4c2ccc(O)cc2)[C@H](c2cc(O)cc(O)c2)C(c2ccc(O)cc2)O5)cc1 (stereo not given in full),13.2 µM (active),–,–
C[C@@]12CCC[C@@](C)(C(=O)OP(=O)(O)OC[C@H]3O[C@@H](n4cnc5c(N)ncnc54)[C@H](O)[C@@H]3O)[C@H]1C[C@@H](O)[C@@]13C[C@@H](CC[C@@H]21)[C@](C)(O)C3,–,0.344% (inactive),–
CO[C@@H](C[C@@H](C)[C@@H](O)/C=C/C=C/CNC(=O)C(C)(C)[C@H](O)\C(C)=C/C=C\C=C\Cc1cnco1)[C@]1(O)[C@@H](C)C(=O)N(C)[C@@]12COC2=O,–,–,inactive
CC1(C)CC[C@]2(CO)CC[C@]3(C)C(=CCC4[C@@]5(C)CC[C@H](O)C(C)(C)C5CC[C@]43C)C2C1 (stereo not given in full),–,3.01% (inactive),–
CO/C=C/C(=O)c1cc2cnc3c(N)cc(=NC(=O)C(C)C)c([nH]1)c23,0.59 µM (active),–,–
CC[C@@H]1C[C@@]2(CC)OC(=O)[C@@]3(CC)[C@H](CC)[C@@H]1[C@@H]23,–,3.24% (inactive),–
[C-]#[N+][C@@]12C(=O)[C@@H]3[C@@H](O[C@@]4(C(=O)N(C)c5cccc1c54)C3(C)C)C(=O)[C@@]2(C)C=C,–,7.05% (inactive),–
CCC(=O)N[C@@H](C[C@H](C)C(Cl)(Cl)Cl)C(=O)N1C(=O)C=C(OC)[C@@H]1CC(C)C,–,1.63% (inactive),–
COc1cc2c(c(O)c1O)C(=O)c1c(coc1C)C2=O,–,8.94% (inactive),–
CC[C@H](C)[C@H]1NC(=O)[C@@H](NC(=O)C(C)C)[C@@H](C)OC(=O)[C@H](COC(=O)CNC(C)=O)NC(=O)[C@@H]([C@@H](C)O)NC(=O)[C@H](Cc2ccccc2)N(C)C(=O)[C@H](c2ccc(OC)cc2)NC1=O (Isobutyryl-T[d(aIle)][Phg(4-OMe)][NMeF][d(aThr)]S([Gly-Ac]); ester 1-C),–,1.84% (inactive),–
C/C(=C\CC[C@@H](C)[C@H]1CC[C@]2(C)C3=CCC4C(C)(C)[C@@H](O)C[C@@H](O)[C@]4(C)C3[C@H](O)C[C@@]12C)CO (stereo not given in full),–,-24% (inactive),–
O=C1OC(CCO)c2cccc(O)c21 (stereo not given),–,7.86% (inactive),–
C/C(=C\[C@H](C)C(=O)C[C@H](O)CC1CC(=O)NC(=O)C1)[C@@H]1OC(=O)CCCC/C=C/C[C@@H](O)[C@@H]1C,14.8 µM (active),–,–
C/C=C/C1C=CC2CC(C)CC(C)C2C1C(=O)CC(=O)NC(CO)C/C=C/CCCCC (stereo not given),–,-14.4% (inactive),–
COC(=O)[C@]1([C@H]2CCC(=O)O2)CC(=O)c2c(O)cc(C)cc2O1,–,–,inactive
CC(=O)c1c(C)cc2c(c1O)C(=O)c1c(O)cc(O)cc1C2=O,–,–,inactive
COc1cc2oc3ccccc3c(=O)c2cc1OC,–,-7.89% [at 91.4 µM] (inactive),–
C[C@]12CCC[C@](C)(C(=O)O)[C@@H]1CC[C@@]1(C)c3cocc3CC[C@H]21,–,-12.5% (inactive),–
COc1ccc([C@@H]2CC(=O)c3c(cc(O)c(C/C=C(\C)CCC=C(C)C)c3O)O2)cc1,–,-3.45% [at 9.19 µM] (inactive),–
CN1CC[C@@]23c4ccccc4N[C@@H]1[C@@]21CCN(C)[C@@H]3Nc2ccccc21,–,6.48% (inactive),–
